HCV inh = HCV inhibition; Huh7.5.1 HCVcc-Cre infection, luciferase reporter, 44 h; Potency, µM (doses to about 41.8 µM), most hits filed as inhibitors; 340,000 tested, 3.4% active; AID 651820; active = well fitted inhibition curve with a large enough effect; inconclusive = small, poorly fitted or top-dose-only effect, or another doubt; inactive = no such curve, though single readings can be large or run the other way
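HCVcc-Cre virus at an moi near 0.5 was added right after compound to cells cultured 4 h from seeding (1,000 cells/well). Luciferase activity was determined 44 h later, 15 min after substrate addition at RT.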
Lassa entry inh = blocks Lassa virus binding to or entry into cells; Potency, µM (doses to about 37.9 µM), usual class: inhibitors; AID 540256; 300,000 tested, 1.2% active; Lassa virus pseudotype entry inhibition, cell reporter; calls by dose curve; tested in HEK293 cells; also: nearly all actives have a fitted effect of over 50% in size
Marburg entry inh = inhibitors of Marburg virus binding or cell entry. AID 540276. Marburg virus pseudotyped entry inhibition, cell reporter. 300,000 tested, 1.8% active. Potency, µM (series often up to 37.8 µM), usual class: inhibitors; calls by dose curve; tested in HEK293 cells
HCMV antiviral = blocks human cytomegalovirus replication; HFF cells, HCMV-luciferase reporter, 72 h; hits give low values; activity change, negative = inhibition, % at 57.5 µM; 410,000 tested, 4.5% active; in the data active = activity change below about -60%; inconclusive = no clear call, values can overlap the other calls; inactive = above about -39%
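Cell-based, HFFs, 1000 cells/well, 16 h 37C; cpds in DMSO + HCMV-luc, MOI 1 PFU/cell; 72 h 37C; OneGlo luminescence after 5 min RT; norm. to buffer vs Salinomycin 10uM.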
FMDV antiviral = antivirals against foot and mouth disease virus | FMDV antiviral cell-based qHTS | Potency, µM (series often up to 57.9 µM), hits mostly inhibitors | 410,000 tested, 1.2% active; calls by dose curve; tested in HEK293T cells; also: read-out not given here; nearly all actives have a fitted effect of over 45% in size
Numbers stand for hits; 0 = inactive; ? = inconclusive; - = not tested or not shown; ! = not confirmed by another sample. Hits are enriched below; roughly 7.9% of the tested compounds scored in any of these assays.

SMILES	HCV inh	Lassa entry inh	Marburg entry inh	HCMV antiviral	FMDV antiviral
Cc1ccc(C)c(NC(=S)Nc2cccc3cnccc23)c1	?	0	?	0	0
Cc1oc2ncnc(N3CCOCC3)c2c1C(=O)N(Cc1ccccc1)C(C)C	-	0	-	0	0
Cn1cc(/C=C/c2cc[n+](C)cc2)c2cc(Cl)ccc21	?	?	?	-101.5	0
CCOC(=O)c1c(NC(=O)c2cccnc2)sc(C)c1C	10µM	0	0	0	-
CCCOc1ccc(C(=O)NNC(=S)NC(=O)c2cc(-c3ccc(Cl)cc3)nc3ccccc23)cc1	16µM	0	?	0	0
COc1cccc([C@H]2Oc3ccc(OC)cc3C(=NOC[C@@H](C)[C@H](OCc3ccccc3)C(C)C)[C@H]2O)c1	-	-	0	-	-
CCCNC(=O)C1(C)CCN(Cc2cc3ccccc3o2)C1 (stereo not given)	-	-	-	0	0
Cc1ccc(S(=O)(=O)NCCC(=O)N2CCN(c3cccc(Cl)c3)CC2)cc1C	-	0	?	0	?
COc1cc(/C=C(\C#N)c2nc(-c3cc4ccccc4oc3=O)cs2)ccc1O	?	0	0	0	0
CC(=O)N1c2ccc(S(=O)(=O)NCC3CCC(C(=O)Nc4cccc(F)c4)CC3)cc2CC1C (stereo not given)	-	?	-	-77	20µM
CCc1ccc(-c2nc(-c3ccncc3)no2)cc1	0	?	13µM	0	0
Cc1cc(NC(=S)N(CCCN2CCN(C)CC2)Cc2ccco2)ccc1Cl	?	?	?	0	0
Cc1[nH]nc2nc(SCC(=O)NC3CCCCC3)n(-c3ccc(Br)cc3)c(=N)c12	?	-	-	-89	?
Cc1cc2cc(CN(Cc3ccc4c(c3)OCO4)Cc3nnnn3C3CCCC3)c(=O)[nH]c2cc1C	0	0	0	0	0
CN1CCN(c2ccc(NC(=O)c3ccco3)cc2Cl)CC1	0	-	-	0	0
CCOC(=O)c1ccc(N2C(=O)c3n[nH]c(-c4ccco4)c3C2c2ccc(O)c(OCC)c2)cc1 (stereo not given)	-	?	7.9µM	-105	?
COc1ccc(-n2nc(C(=O)NCC(=O)NC3CCCCC3)c3ccccc3c2=O)c(OC)c1	0	13µM	?	0	0
CC1=NN(Cc2ccccc2)C(=O)C1C(c1ccc(Cl)cc1)C(C#N)C#N (stereo not given)	0	?	0	0	28µM
CC(=O)Nc1cccc(NC(=O)c2c(-c3ccccc3)c(-c3ccccc3)nn(C)c2=O)c1	-	0	0	0	0
Cc1cccc(OCCC(=O)Nc2ccc(S(=O)(=O)N3CCCC3)cc2)c1	?	0	?	0	?
CCOC(=O)C(C)/C(C)=N/NC(=O)c1cc2ccccc2cc1O (stereo not given)	?	?	?	-74.0	0
COCCn1c(C)cc(O)c(C(c2ccccc2OC)N2CCN(c3ccccc3)CC2)c1=O (stereo not given)	-	0	-	0	0
O=C(OCc1ccc(F)cc1)c1cc2ccccc2cc1O	0	-	-	0	0
O=C(NC(=S)Nc1ccccc1[N+](=O)[O-])c1cncc(Br)c1	0	-	-	0	0
COCC(=O)Nc1cc(C(=O)N[C@H]2CCCCNC2=O)c2c(c1)nc(-c1ccncc1)n2C	-	-	-	-	0
SMILES	HCV inh	Lassa entry inh	Marburg entry inh	HCMV antiviral	FMDV antiviral
CC(=O)OCC1OC(n2ccc(=O)[nH]c2=O)C(O)C1O (stereo not given)	0	0	0	0	0
O=C1C=C(Nc2ccccc2O)c2ccccc2C1=O	?	?	?	-93.4	?
COc1ccc(NC(=O)c2ccc(-c3ccccc3)cc2)cc1S(=O)(=O)N1CCOCC1	?	0	0	-68	3.5µM
CON(c1nc(Cl)nc(N(C)C)n1)S(=O)(=O)c1ccccc1Cl	0	13µM	0	0	?
O=C(Nc1nc2cc3c(cc2s1)OCO3)C1=COCCO1	?	?	0.65µM	-71	0
O=C(Nc1cccnc1)C12CC3CC(CC(C3)C1)C2	0	0	0	-64	0
O=C(NNc1ccc(Cl)cc1)C1CCC1	0	0	0	0	0
COc1ccc(-c2sc3ccc(OC)cc3c2-c2ccc(OC)nc2)cc1	?	-	-	0	0
Cc1ccc(C2CC(=O)c3cnc(N4CCc5ccccc5C4)nc3C2)cc1 (stereo not given)	0	3.7µM	0	0	0
Cc1cc(C)nc(NC(=NCCc2c[nH]c3ccccc23)NC(=O)Nc2ccc(Cl)c(Cl)c2)n1	?	0	?	0	0
O=C(COc1ccc(Cl)cc1)N(c1ccc(Cl)cc1)C1CN2CCC1CC2 (stereo not given)	25µM	?	?	0	0
Cc1ccc(Nc2nc(-c3sc(NC(=O)c4cccc(Cl)c4)nc3C)cs2)cc1	-	-	0	-	-
CCOc1ccc(S(=O)(=O)/N=C(\N)c2ccccc2)cc1	?	13µM	0	0	0
CC[n+]1cccc(-c2nc3ccccc3s2)c1	0	0	0	?	?
CCN(CC)CCNC(=O)C1=C(OC)CC(N)=C(Cl)C1	-	-	0	-	-
Cc1cc(Nc2cccc(Cl)c2)nc(NCc2ccccc2)n1	?	0	?	-77	?
O=C(/C=C/c1ccc2ccccc2n1)N1CCN(S(=O)(=O)c2ccccc2F)CC1	?	-	-	-96.8	?
CC(C)C[C@H](NC(=O)c1[nH]cnc1C(=O)N[C@@H](C)C(=O)OCc1ccccc1)C(=O)OC(C)(C)C	0	-	-	0	0
COc1ccccc1/C=C\C(=O)NCC(=O)N/N=C/c1ccc(O)cc1O	0	0	?	0	0
O=C1NCN(c2ccccc2)C12CCN(CCCC(c1ccc(F)cc1)c1ccc(F)cc1)CC2	?	10.3µM	2.06µM	0	?
CN1OC(C)(CC(=O)NCc2ccccc2F)N=C1c1ccccc1Cl (stereo not given)	-	-	-	0	-
O=c1[nH]nc(-c2ccc([N+](=O)[O-])o2)c(=O)[nH]1	0	0	?	-93	0
COc1ccc(CNC(=O)c2cnc(N3CCOCC3)c3ccccc23)cc1	-	0	-	-109	0
Cc1nnc(NC(=O)CSc2ccccc2N)s1	0	-	-	0	0
COC(=O)NC(CC(C)=O)c1ccccc1 (stereo not given)	-	-	0	-	-
CCCCNc1c(-c2ccc(OC)c(SC(C)CC)c2)nc2cc(C)ccn12 (stereo not given)	7.08µM	-	-	-79.2!	28.2µM
CCCOc1cccc(C(=O)NC(=S)Nc2cccc(C(F)(F)F)c2)c1	0	?	0	?	-
CCOC(=O)CC1C(=O)NCCN1S(=O)(=O)c1cc(Cl)c(Cl)cc1Cl (stereo not given)	0	0	1.58µM	0	0

Screening data (PubChem)
